44 molecules from PMC4336329 (PLoS ONE, 2015) can be followed below.

Out of some 310,000 compounds screened, about 14,000 (4.5%) showed an effect of 50% or more. Effects have a minus sign here. The list comes from a sample in which strong results are over-represented; it also holds similar structures and randomly drawn compounds.
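Note: peak tail current of the secondary pulse compared with the same well before compound.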

Sequence of human ether-à-go-go-related gene (hERG) potassium channel (Q12809 whole entry, looked up): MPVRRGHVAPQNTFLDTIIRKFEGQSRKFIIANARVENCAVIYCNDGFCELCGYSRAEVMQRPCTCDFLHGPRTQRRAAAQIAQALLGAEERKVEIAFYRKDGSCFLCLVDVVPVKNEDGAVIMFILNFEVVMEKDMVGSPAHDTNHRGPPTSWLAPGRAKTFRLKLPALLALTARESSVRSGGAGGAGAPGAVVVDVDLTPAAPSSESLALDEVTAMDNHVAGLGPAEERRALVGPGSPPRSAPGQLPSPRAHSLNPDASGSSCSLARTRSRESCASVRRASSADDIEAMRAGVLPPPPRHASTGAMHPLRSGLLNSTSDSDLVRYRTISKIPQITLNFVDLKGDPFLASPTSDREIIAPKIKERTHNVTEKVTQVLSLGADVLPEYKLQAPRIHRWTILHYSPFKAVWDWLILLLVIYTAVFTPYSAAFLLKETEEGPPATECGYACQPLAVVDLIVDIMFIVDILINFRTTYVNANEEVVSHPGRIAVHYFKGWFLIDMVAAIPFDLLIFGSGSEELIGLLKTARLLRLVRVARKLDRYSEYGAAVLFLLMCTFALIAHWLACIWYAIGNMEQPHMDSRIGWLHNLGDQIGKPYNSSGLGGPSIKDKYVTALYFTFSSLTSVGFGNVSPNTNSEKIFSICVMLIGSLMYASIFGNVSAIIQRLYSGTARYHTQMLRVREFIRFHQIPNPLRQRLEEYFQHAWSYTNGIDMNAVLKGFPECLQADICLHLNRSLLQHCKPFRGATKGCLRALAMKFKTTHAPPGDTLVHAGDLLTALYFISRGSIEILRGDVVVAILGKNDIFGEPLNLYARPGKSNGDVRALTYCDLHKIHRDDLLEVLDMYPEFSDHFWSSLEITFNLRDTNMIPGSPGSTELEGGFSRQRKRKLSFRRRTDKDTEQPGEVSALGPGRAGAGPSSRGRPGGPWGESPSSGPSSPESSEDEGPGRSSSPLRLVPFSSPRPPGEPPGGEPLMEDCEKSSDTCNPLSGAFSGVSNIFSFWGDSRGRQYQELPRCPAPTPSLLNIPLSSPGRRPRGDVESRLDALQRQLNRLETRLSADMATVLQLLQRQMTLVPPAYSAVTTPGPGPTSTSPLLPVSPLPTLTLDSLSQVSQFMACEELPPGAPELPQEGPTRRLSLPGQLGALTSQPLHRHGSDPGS

This assay concerns the target human ether-à-go-go-related gene (hERG) potassium channel (human, UniProt Q12809). The assay is described as follows: primary screen, population patch clamp on CHO cells stably expressing hERG; higher = less effect of the substance.
Regarding `O=C(/C=C/c1cccs1)c1ccc(Br)cc1`, the “hERG current change (%, negative = inhibition) at 10uM” value is 7.19%.

Take `COc1ccccc1-n1nnnc1SCc1cc2c(cc1Br)OCO2`: the “hERG current change (%, negative = inhibition) at 10uM” value was -9.95%.

As to `Cc1ccccc1CN1CCN(CC2CC2)CC1CCO` (centres unmarked), the “hERG current change (%, negative = inhibition) at 10uM” value came to -4.79%.

As to `CCC(=O)NC(=S)NNC(=O)COc1ccc(Br)cc1`, the “hERG current change (%, negative = inhibition) at 10uM” value is 14.4%.

Consider `CCN(CC)CC(=O)N1c2ccccc2Sc2ccc(Cl)cc21.Cl`, for which the “hERG current change (%, negative = inhibition) at 10uM” value is -10.3%.

As to `COC(=O)c1c(C(=O)OC)c2cc(C)ccn2c1Cl`, the “hERG current change (%, negative = inhibition) at 10uM” value is -24.9%.

With `O=C1CN(C(=O)/C=C/c2ccc(Cl)cc2)c2ccccc2N1`, the “hERG current change (%, negative = inhibition) at 10uM” value is given as -75.2%.

With `COC(=O)c1ccccc1NC(=O)COC(=O)CO/N=C(\C)c1ccc2c(c1)OCO2`, the “hERG current change (%, negative = inhibition) at 10uM” value is listed as 21%.

Take `CC(C)(C)CN1CCN(Cc2nc(-c3ccc(F)cc3)cs2)CC1CCO` (centres unmarked): the “hERG current change (%, negative = inhibition) at 10uM” value is given as -62.5%.

For `Cc1cccc(Cn2c(C(=O)OC(C)C)cc3c2ccn3C)c1`, the “hERG current change (%, negative = inhibition) at 10uM” value was 6.07%.

Take `COc1ccc2c3n(nc2c1)CCN=C3c1ccc(C)cc1`: the “hERG current change (%, negative = inhibition) at 10uM” value is -14.3%.

Turning to `CCC[n+]1c2ccccc2cc2ccccc21.[I-]`, the “hERG current change (%, negative = inhibition) at 10uM” value was 23.7%.

On to `O=C(NCCC1=CCCCC1)C1CCN(c2nc3ccccc3o2)CC1`, for which the “hERG current change (%, negative = inhibition) at 10uM” value is recorded as -13.9%.

`Cl.c1ccc2c(c1)nc1n2CCN1CCN1CCCC1`: the “hERG current change (%, negative = inhibition) at 10uM” value is on record as -3.08%.

For `Cc1cc(SCC(=O)Nc2cccc(S(N)(=O)=O)c2)c(C)cc1Br`, the “hERG current change (%, negative = inhibition) at 10uM” value is on record as 30.8%.

As for `COC(=O)c1ccc(NC(=O)C[n+]2ccccc2)cc1.[Cl-]`, the “hERG current change (%, negative = inhibition) at 10uM” value is 11.9%.

For `NC(=O)C1CCN(S(=O)(=O)Cc2ccccc2Cl)CC1`, the “hERG current change (%, negative = inhibition) at 10uM” value is 14.8%.

As for `CCC(=O)c1ccc(OCC(=O)OCC(=O)c2c(N)n(C)c(=O)n(C)c2=O)cc1`, the “hERG current change (%, negative = inhibition) at 10uM” value is given as 5.93%.

Regarding `CCOC(=O)N1CCN(Cc2nc3cc([N+](=O)[O-])ccc3n2C)CC1`, the “hERG current change (%, negative = inhibition) at 10uM” value came out at -24.5%.

Consider `O=C(NCc1ccc2c(c1)OCO2)c1ccccc1`, for which the “hERG current change (%, negative = inhibition) at 10uM” value was found to be -4.18%.

Take `C#CCOC(=O)CCCNc1ccc([N+](=O)[O-])cc1[N+](=O)[O-]`: the “hERG current change (%, negative = inhibition) at 10uM” value was -51.1%.

Consider `CCOC(=O)C1CCCN(CCC(=O)Nc2ccccc2C)C1.Cl` (centres unmarked), for which the “hERG current change (%, negative = inhibition) at 10uM” value was 12.5%.

`COc1ccc(-n2cnnc2SCC(=O)c2cc(C)n(Cc3cccs3)c2C)cc1`: the “hERG current change (%, negative = inhibition) at 10uM” value is -73.5%.

Consider `CC(NC(=O)CSc1nnc(CC(=O)Nc2ccc(Cl)c(Cl)c2)n1C)c1ccccc1` (centres unmarked), for which the “hERG current change (%, negative = inhibition) at 10uM” value came out at 4.55%.

As to `CCN1CCN(c2ccc(S(=O)(=O)N3CCCCC3)cc2NC(=O)c2sccc2C)CC1`, the “hERG current change (%, negative = inhibition) at 10uM” value was -71.4%.

Regarding `Cc1nc2nc(-c3ccccc3)[nH]n2c(=O)c1C`, the “hERG current change (%, negative = inhibition) at 10uM” value is -3.77%.

On to `Nc1nnc(-c2ccccc2)c(-c2ccccc2)n1`, for which the “hERG current change (%, negative = inhibition) at 10uM” value was -10.7%.

Take `CCc1ccc(C(=O)COC(=O)c2cnccn2)cc1`: the “hERG current change (%, negative = inhibition) at 10uM” value was 0.242%.

As to `N#CC1(CCCN2CCCCC2)c2ccccc2CCc2ccccc21.O=C(O)C(=O)O`, the “hERG current change (%, negative = inhibition) at 10uM” value is on record as -52.7%.

On to `COc1ccc(Nc2nc(NC(C)(C)C)nc(N3CCOCC3)n2)c(OC)c1`, for which the “hERG current change (%, negative = inhibition) at 10uM” value is on record as -25.3%.

As to `CCCn1ncc(CN2CCCC(C(=O)c3cccc(OC)c3)C2)c1C` (centres unmarked), the “hERG current change (%, negative = inhibition) at 10uM” value is on record as -67.8%.

Turning to `COC(=O)N/N=C/c1cc(Cl)cc(Cl)c1OCc1ccc(F)cc1`, the “hERG current change (%, negative = inhibition) at 10uM” value is 3.82%.

Consider `CCCCN(CCCNC(=O)C1CCN(C(=O)c2cc3sccc3n2C)CC1)Cc1ccccc1`, for which the “hERG current change (%, negative = inhibition) at 10uM” value was -60.8%.

As to `CCOc1cc(NC(=O)c2ccccn2)c(OCC)cc1NC(=O)c1ccc(C)cc1`, the “hERG current change (%, negative = inhibition) at 10uM” value is listed as -13.7%.

Consider `COc1cccc(N2CCN(C(=O)CCC(=O)N3CCOc4ccc(C)cc43)CC2)c1`, for which the “hERG current change (%, negative = inhibition) at 10uM” value stood at -30.3%.

Turning to `CCOC(=O)C1CCCN(C(=O)Cc2ccc(Cl)cc2)C1` (centres unmarked), the “hERG current change (%, negative = inhibition) at 10uM” value is given as 6.9%.

Take `Cc1ccc(-c2nnc3n2N=C(c2ccc(Br)cc2)CS3)cc1`: the “hERG current change (%, negative = inhibition) at 10uM” value was -1.26%.

On to `CCc1ccc(N2CC(C(=O)OCC(=O)c3c(N)n(CC(C)C)c(=O)n(C)c3=O)CC2=O)cc1` (centres unmarked), for which the “hERG current change (%, negative = inhibition) at 10uM” value is given as -7.72%.

Regarding `COc1ccccc1N/C(=N/S(=O)(=O)c1ccc(C)cc1)c1ccccc1`, the “hERG current change (%, negative = inhibition) at 10uM” value was found to be -31%.

With `C#CCOC(=O)C[N+](C)(C)CC#Cc1ccccc1.[Cl-]`, the “hERG current change (%, negative = inhibition) at 10uM” value is on record as 33.3%.

On to `CCOC(=O)C1CCN(S(=O)(=O)c2ccc(CNC(=O)c3ccccc3)s2)CC1`, for which the “hERG current change (%, negative = inhibition) at 10uM” value is on record as -50.3%.

Consider `CCOC(=O)c1ccccc1NC(=O)COC(=O)C1CC(=O)N(CCc2ccccc2)C1` (centres unmarked), for which the “hERG current change (%, negative = inhibition) at 10uM” value was -75.6%.

As to `CCCCC(c1nnnn1C1CCCC1)N1CCN(C2CCCC2)CC1.Cl` (centres unmarked), the “hERG current change (%, negative = inhibition) at 10uM” value is on record as -85.6%.

As to `CCn1nc(C(=O)OCC(=O)NCC(C)C)c2ccccc2c1=O`, the “hERG current change (%, negative = inhibition) at 10uM” value came out at 0.00988%.
